# Unmarked numbers belong to inactive results.
# What was measured:
# Assay in all cases: log2 ratio of Biotin-Ahx-Ub-VS probe labelling (fragment/DMSO); higher = less target engagement (more negative = stronger competition), active = hit call of the paper (q ≤ 0.05, log2 ratio ≤ -1)
# Settings in all cases: compound concentration: 200 uM; treatment time: 3 h
# [1] = molecular target: T1, OTUD6B (UniProt Q8N6M0)
# T1 sequence (whole entry): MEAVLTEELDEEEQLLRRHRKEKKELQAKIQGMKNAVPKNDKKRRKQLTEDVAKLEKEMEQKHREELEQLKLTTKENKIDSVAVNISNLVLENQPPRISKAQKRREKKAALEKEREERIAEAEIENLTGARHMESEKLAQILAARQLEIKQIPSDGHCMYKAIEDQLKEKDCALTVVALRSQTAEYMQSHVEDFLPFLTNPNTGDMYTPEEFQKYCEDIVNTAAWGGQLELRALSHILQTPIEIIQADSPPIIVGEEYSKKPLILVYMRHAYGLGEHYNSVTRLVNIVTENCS
# How it was run: (§1)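 The table lists average log2 ratios of fragment over vehicle, from an unpaired t-test on global-median-normalised Spectronaut label-free quantities. Proteins with ≥2 unique peptides were used. Samples were HEK293T lysate (495 µg) treated in triplicate with fragment at 200 µM or vehicle for 3 h, then with Biotin-Ahx-Ub-VS (0.5 µM final) for 1 h, with labelled DUBs NeutrAvidin-enriched and run by diaPASEF LC-MS/MS.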
# [2] = molecular target: T2, OTUD7B (UniProt Q6GQQ9)
# T2 sequence (whole entry): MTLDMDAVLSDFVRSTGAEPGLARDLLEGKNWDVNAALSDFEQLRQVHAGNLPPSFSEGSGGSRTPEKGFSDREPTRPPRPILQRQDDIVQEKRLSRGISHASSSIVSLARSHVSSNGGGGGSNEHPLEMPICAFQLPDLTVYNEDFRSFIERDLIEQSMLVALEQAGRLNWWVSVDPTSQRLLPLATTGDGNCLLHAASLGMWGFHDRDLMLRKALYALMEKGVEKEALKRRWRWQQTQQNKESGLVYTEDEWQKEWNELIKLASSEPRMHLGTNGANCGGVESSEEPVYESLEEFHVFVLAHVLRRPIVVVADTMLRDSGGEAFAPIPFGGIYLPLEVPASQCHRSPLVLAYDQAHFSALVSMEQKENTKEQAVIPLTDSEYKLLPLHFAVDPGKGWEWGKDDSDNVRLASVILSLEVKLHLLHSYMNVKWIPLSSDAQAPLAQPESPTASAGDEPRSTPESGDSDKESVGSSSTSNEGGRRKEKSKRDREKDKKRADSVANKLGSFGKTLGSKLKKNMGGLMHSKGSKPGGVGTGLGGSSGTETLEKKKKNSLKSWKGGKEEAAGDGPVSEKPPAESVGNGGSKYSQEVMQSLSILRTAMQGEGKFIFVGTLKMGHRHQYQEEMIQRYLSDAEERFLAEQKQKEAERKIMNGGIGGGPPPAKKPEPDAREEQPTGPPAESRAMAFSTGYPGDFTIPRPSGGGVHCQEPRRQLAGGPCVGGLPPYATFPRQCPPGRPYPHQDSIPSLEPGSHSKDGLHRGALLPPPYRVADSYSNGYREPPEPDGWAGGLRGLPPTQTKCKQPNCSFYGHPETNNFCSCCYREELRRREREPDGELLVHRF
# How it was run: as §1
# [3] = molecular target: PRPF8 (UniProt Q6P2Q9)
# How it was run: as §1
# [4] = molecular target: T3, PSMD7 (UniProt P51665)
# T3 sequence (whole entry): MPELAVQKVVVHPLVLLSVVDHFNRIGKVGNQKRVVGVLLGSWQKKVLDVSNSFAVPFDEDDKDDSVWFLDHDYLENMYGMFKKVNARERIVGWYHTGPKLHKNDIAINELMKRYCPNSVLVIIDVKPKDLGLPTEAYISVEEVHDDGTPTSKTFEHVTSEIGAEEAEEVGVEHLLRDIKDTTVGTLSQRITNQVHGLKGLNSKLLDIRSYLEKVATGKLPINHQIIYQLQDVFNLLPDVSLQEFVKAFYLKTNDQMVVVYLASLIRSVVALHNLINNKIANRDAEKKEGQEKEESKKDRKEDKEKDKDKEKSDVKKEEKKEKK
# How it was run: as §1
# [5] = molecular target: UCHL1 (UniProt P09936)
# Chain of UCHL1 (P09936 whole entry, looked up): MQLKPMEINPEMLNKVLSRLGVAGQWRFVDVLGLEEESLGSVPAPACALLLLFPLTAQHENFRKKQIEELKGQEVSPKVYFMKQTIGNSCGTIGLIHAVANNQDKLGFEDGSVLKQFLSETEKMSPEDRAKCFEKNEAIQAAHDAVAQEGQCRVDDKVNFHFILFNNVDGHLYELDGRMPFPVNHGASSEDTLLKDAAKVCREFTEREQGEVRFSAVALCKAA
# How it was run: as §1
# [6] = molecular target: T4, UCHL3 (UniProt P15374)
# T4 sequence (whole entry): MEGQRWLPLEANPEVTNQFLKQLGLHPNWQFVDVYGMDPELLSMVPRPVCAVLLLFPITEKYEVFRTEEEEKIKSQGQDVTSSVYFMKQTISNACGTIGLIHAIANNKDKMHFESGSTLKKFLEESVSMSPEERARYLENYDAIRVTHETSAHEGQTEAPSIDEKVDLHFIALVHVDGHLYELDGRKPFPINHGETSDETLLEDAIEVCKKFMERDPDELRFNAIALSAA
# How it was run: as §1
# [7] = molecular target: T5, UCHL5 (UniProt Q9Y5K5)
# T5 sequence (whole entry): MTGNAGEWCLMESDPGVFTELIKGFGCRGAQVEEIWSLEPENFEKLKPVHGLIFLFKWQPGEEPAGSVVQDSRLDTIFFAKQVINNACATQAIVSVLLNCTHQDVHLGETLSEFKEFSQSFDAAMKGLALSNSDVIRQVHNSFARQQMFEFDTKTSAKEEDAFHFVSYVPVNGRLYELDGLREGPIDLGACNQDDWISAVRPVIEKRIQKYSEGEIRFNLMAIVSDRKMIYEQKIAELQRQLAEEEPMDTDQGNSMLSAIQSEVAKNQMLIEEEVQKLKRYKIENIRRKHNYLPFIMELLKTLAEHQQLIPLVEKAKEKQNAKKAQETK
# How it was run: as §1
# [8] = molecular target: USP10 (UniProt Q14694)
# Chain of USP10 (Q14694 whole entry): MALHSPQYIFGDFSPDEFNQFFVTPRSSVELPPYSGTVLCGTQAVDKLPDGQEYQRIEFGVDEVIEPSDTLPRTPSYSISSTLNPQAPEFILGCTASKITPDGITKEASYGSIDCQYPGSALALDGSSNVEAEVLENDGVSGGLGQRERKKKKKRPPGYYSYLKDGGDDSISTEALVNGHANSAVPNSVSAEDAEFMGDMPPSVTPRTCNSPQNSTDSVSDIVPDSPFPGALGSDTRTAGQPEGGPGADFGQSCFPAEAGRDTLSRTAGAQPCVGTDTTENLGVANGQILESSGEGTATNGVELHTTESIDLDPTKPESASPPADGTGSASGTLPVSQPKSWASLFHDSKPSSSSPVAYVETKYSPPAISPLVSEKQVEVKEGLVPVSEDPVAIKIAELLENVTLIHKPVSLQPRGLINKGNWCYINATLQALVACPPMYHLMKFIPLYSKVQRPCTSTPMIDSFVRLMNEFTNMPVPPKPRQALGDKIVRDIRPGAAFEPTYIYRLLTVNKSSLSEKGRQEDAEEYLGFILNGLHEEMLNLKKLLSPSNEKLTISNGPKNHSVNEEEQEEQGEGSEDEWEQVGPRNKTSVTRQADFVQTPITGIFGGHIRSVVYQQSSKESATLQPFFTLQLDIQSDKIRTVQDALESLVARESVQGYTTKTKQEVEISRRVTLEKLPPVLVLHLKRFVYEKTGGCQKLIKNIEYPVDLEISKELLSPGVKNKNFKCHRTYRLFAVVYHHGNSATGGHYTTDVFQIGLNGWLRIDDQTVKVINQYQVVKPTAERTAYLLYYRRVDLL
# How it was run: as §1
# [9] = molecular target: T6, USP15 (UniProt Q9Y4E8)
# T6 sequence (whole entry): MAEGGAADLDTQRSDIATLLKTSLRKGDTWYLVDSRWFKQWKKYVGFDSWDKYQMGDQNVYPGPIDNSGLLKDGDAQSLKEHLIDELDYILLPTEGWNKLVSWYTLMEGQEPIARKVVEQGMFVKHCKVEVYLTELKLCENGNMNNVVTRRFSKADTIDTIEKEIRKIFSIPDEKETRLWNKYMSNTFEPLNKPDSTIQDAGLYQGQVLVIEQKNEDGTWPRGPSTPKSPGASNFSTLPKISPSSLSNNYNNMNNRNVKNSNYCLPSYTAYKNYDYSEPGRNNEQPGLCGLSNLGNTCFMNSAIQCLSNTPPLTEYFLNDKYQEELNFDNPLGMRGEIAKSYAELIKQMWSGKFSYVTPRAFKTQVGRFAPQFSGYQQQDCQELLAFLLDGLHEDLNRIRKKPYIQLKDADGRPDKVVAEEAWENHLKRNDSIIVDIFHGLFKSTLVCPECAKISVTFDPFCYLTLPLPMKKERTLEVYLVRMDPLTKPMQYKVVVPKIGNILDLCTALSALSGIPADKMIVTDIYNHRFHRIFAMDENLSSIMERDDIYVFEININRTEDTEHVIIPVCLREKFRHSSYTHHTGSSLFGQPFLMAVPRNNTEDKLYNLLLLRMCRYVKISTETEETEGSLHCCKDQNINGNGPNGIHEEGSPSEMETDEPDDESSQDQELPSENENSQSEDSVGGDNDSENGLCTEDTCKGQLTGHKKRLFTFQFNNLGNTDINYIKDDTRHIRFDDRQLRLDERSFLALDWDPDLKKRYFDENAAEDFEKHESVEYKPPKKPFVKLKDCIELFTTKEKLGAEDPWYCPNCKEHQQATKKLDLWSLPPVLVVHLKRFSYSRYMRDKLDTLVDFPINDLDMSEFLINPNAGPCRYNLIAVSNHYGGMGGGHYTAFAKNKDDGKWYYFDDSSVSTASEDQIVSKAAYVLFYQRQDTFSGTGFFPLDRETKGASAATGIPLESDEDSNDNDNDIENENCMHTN
# How it was run: as §1
# [10] = molecular target: USP16 (UniProt Q9Y5T5)
# Chain of USP16 (Q9Y5T5 whole entry, looked up): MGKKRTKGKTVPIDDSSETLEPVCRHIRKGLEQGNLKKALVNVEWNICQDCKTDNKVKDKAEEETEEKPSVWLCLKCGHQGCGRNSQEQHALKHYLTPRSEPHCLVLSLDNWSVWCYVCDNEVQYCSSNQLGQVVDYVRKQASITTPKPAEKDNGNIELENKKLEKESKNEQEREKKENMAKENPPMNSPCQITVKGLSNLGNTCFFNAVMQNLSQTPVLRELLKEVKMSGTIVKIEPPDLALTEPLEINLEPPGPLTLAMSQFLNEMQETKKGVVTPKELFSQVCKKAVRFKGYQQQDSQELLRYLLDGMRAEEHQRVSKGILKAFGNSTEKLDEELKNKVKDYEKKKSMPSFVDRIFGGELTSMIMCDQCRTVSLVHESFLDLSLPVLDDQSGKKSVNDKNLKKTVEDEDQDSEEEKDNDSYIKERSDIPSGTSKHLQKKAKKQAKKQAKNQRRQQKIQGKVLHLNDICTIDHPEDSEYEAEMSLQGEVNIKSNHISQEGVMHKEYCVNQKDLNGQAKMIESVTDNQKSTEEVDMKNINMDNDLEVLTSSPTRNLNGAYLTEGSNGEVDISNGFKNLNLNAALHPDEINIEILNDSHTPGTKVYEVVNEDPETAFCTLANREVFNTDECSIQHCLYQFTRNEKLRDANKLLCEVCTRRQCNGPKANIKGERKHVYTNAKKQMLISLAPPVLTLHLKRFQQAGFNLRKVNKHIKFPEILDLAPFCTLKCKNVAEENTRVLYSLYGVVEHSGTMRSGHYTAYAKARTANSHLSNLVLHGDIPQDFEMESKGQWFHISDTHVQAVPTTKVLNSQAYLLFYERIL
# How it was run: as §1
smiles,measurement,setting,value
N#Cc1ccc(CNC(=O)CCl)cc1,log2 ratio of Biotin-Ahx-Ub-VS probe labelling,[1],0.025
same,log2 ratio of Biotin-Ahx-Ub-VS probe labelling,[2],-0.865
same,log2 ratio of Biotin-Ahx-Ub-VS probe labelling,[3],-0.187
same,log2 ratio of Biotin-Ahx-Ub-VS probe labelling,[4],-0.28
same,log2 ratio of Biotin-Ahx-Ub-VS probe labelling,[5],-1.19 (active)
same,log2 ratio of Biotin-Ahx-Ub-VS probe labelling,[6],0.183
same,log2 ratio of Biotin-Ahx-Ub-VS probe labelling,[7],-0.131
same,log2 ratio of Biotin-Ahx-Ub-VS probe labelling,[8],-0.0787
same,log2 ratio of Biotin-Ahx-Ub-VS probe labelling,[9],-0.145
same,log2 ratio of Biotin-Ahx-Ub-VS probe labelling,[10],0.29
